Consider nine compounds from PubChem BioAssay (NCI).

Where “and” joins values, the source holds several entries; their conditions need not be identical. Identical values can stand only once. Compounds without any hit were thinned out: in the full panel of roughly 79,000, 15% have a hit. The source holds several records for some structures; these can differ, active in one and inactive in another. Calls of active or inactive are those of the source. No stated cut-off is given here; in the data, active means growth inhibition above about 70%; inactive means the rest.

Assay [1] can be described thus: NCI Yeast Anticancer Drug Screen. Data for the rad50 strain (AID 155).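 Further: 0% = growth of vehicle-only cultures of the same strain.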 The following applies: S. cerevisiae rad50 strain growth inhibition, stronger effect = higher value. The gist of the method:
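Growth of the mutant yeast was measured after compound exposure and referenced to vehicle-treated cultures.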

The nature of assay [2]: NCI Yeast Anticancer Drug Screen. Data for the mec2-1 strain (AID 157). The following applies: S. cerevisiae mec2-1 strain, stronger effect = higher value. Put shortly:
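Each compound was tested on mec2-1 yeast, a strain altered in DNA damage repair or cell cycle control. Growth inhibition is reported relative to vehicle.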

Assay [3] in a line: NCI Yeast Anticancer Drug Screen. Data for the sgs1 mgt1 strain (AID 161).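 Further: 0% = growth of cultures given vehicle only.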 Conditions: S. cerevisiae sgs1 mgt1 strain, stronger effect = higher value. Put shortly:
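Test agents were incubated with a DNA-repair-mutant yeast strain. Growth was then read and compared against vehicle-treated controls.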

The nature of assay [4]: NCI Yeast Anticancer Drug Screen. Data for the cln2 rad14 strain (AID 165).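 Further: 0% = growth equal to vehicle treated cultures.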 Conditions: S. cerevisiae cln2 rad14 strain, stronger effect = higher value. The gist of the method:
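Test compounds were added to cln2 rad14 yeast cultures; inhibition of growth was then determined by comparison with vehicle treatment.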

Assay [5] is described as follows: NCI Yeast Anticancer Drug Screen. Data for the bub3 strain (AID 167). The following applies: S. cerevisiae bub3 mutant strain, stronger effect = higher value. Put shortly: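 Whole-cell yeast assay. The mutant strain was incubated with compounds, and growth inhibition was determined by comparison with vehicle-treated cells.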
Assay [6] is described as follows: NCI Yeast Anticancer Drug Screen. Data for the mlh1 rad18 strain (AID 175). Conditions: S. cerevisiae mlh1 rad18 strain growth inhibition, stronger effect = higher value. Put shortly: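 Inhibition values reflect reduced growth of mutant yeast versus vehicle-treated controls following compound exposure; the mutations affect DNA damage repair.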
Setting [7] is: at 5.0 µM (retest, dose inferred, filed as 0.5).
[8] abbreviates: at 50.0 µM (retest, dose inferred, filed as 5.0).

As to `COC12C(COC(C)=O)C3=C(C(=O)C(C)=C(N4CCCCC4)C3=O)N1CC1NC12` (configuration not stated), the growth inhibition in assay [1] (setting [7]) was 93% (active); in assay [1] (setting [8]), 97% (active); in assay [1] (at 50.0 µM) it was 89.5% (active); in assay [2] (setting [7]), 96% (active); in assay [2] (setting [8]), 95% (active); in assay [2] (at 50.0 µM) it was 91.7% (active). Moreover, the growth inhibition in assay [3] (setting [7]) is 79% (active); in assay [3] (setting [8]), 97% (active); in assay [3] (at 50.0 µM) it was 90.5% (active); in assay [4] (setting [7]), 93% (active); in assay [4] (setting [8]), 97% (active); in assay [4] (at 50.0 µM), 86.6% (active). Moreover, the growth inhibition in assay [5] (setting [7]) was 67% (inactive); in assay [5] (setting [8]), 96% (active); in assay [5] (at 50.0 µM), 88% (active); in assay [6] (setting [7]), 98% (active); in assay [6] (setting [8]), 97% (active); in assay [6] (at 50.0 µM), 90% (active).
As for `CCc1cc2c(cc1O)C(C)(C)CCC2(C)C`, the growth inhibition is -1% (inactive) in assay [1] (setting [7]); 7% (inactive) in assay [1] (setting [8]); 98% (active) in assay [1] (at 50.0 µM); -2% (inactive) in assay [2] (setting [7]); -7% (inactive) in assay [2] (setting [8]); 97.8% (active) in assay [2] (at 50.0 µM). For the same compound, the growth inhibition in assay [3] (setting [7]) was -3% (inactive); in assay [3] (setting [8]), 7% (inactive); in assay [3] (at 50.0 µM), 52.5% (inactive); in assay [4] (setting [7]), 5% (inactive); in assay [4] (setting [8]), 10% (inactive); in assay [4] (at 50.0 µM), 98% (active). Moreover, the growth inhibition is 3% (inactive) in assay [5] (setting [7]); 18% (inactive) in assay [5] (setting [8]); 43% (inactive) in assay [5] (at 50.0 µM); 0% (inactive) in assay [6] (setting [7]); 4% (inactive) in assay [6] (setting [8]); 98% (active) in assay [6] (at 50.0 µM).
Take `COc1cc(C(=O)CCN(CCCl)CCCl)cc(OC)c1OC`: the growth inhibition in assay [1] (setting [7]) was -1% (inactive); in assay [1] (setting [8]), 68% (inactive); in assay [1] (at 50.0 µM), 95.5% (active); in assay [2] (setting [7]), 0% (inactive); in assay [2] (setting [8]), 67% (inactive); in assay [2] (at 50.0 µM), 97.3% (active). The growth inhibition is 13% (inactive) in assay [3] (setting [7]); 82% (active) in assay [3] (setting [8]); 97.2% (active) in assay [3] (at 50.0 µM); 0% (inactive) in assay [4] (setting [7]); 55% (inactive) in assay [4] (setting [8]); 99.5% (active) in assay [4] (at 50.0 µM). Also, the growth inhibition is -3% (inactive) in assay [5] (setting [7]); 82% (active) in assay [5] (setting [8]); 93.2% (active) in assay [5] (at 50.0 µM); 13% (inactive) in assay [6] (setting [7]); 83% (active) in assay [6] (setting [8]); 97.1% (active) in assay [6] (at 50.0 µM).
As to `CCC(C)N1CN(c2ccccc2)C2(CCN(CCCC3(c4ccc(F)cc4)OCCO3)CC2)C1=O` (configuration not stated), the growth inhibition was -9% (inactive) in assay [1] (setting [7]); 93% (active) in assay [1] (setting [8]); -0.8% (inactive) in assay [1] (at 50.0 µM); -7% (inactive) in assay [2] (setting [7]); 98% (active) in assay [2] (setting [8]); 5.3% (inactive) in assay [2] (at 50.0 µM). For the same compound, the growth inhibition in assay [3] (setting [7]) is -6% (inactive); in assay [3] (setting [8]), 95% (active); in assay [3] (at 50.0 µM) it was 34% (inactive); in assay [4] (setting [7]), -7% (inactive); in assay [4] (setting [8]), 92% (active); in assay [4] (at 50.0 µM), 74.5% (active). Also, the growth inhibition was -2% (inactive) in assay [5] (setting [7]); 94% (active) in assay [5] (setting [8]); 7.55% (inactive) in assay [5] (at 50.0 µM); -3% (inactive) in assay [6] (setting [7]); 96% (active) in assay [6] (setting [8]); 31% (inactive) in assay [6] (at 50.0 µM).
`O=C1N[C@@H]2C(=C[C@H](O)[C@@H](O)[C@H]2O)c2cc3c(c(O)c21)OCO3`: the growth inhibition in assay [1] (setting [7]) was 41% (inactive); in assay [1] (setting [8]) it was 82% (active); in assay [1] (at 50.0 µM), 3.8% (inactive); in assay [2] (setting [7]) it was 41% (inactive); in assay [2] (setting [8]), 82% (active); in assay [2] (at 50.0 µM), -19% (inactive). Besides, the growth inhibition in assay [3] (setting [7]) was 53% (inactive); in assay [3] (setting [8]), 84% (active); in assay [3] (at 50.0 µM) it was 18.1% (inactive); in assay [4] (setting [7]) it was 60% (inactive); in assay [4] (setting [8]) it was 83% (active); in assay [4] (at 50.0 µM), 0.2% (inactive). Moreover, the growth inhibition was 53% (inactive) in assay [5] (setting [7]); 78% (active) in assay [5] (setting [8]); -3.1% (inactive) in assay [5] (at 50.0 µM); 41% (inactive) in assay [6] (setting [7]); 84% (active) in assay [6] (setting [8]); 6.3% (inactive) in assay [6] (at 50.0 µM).
Consider `O=C1C=CC(=O)c2c(O)ccc(O)c21`, for which the growth inhibition in assay [1] (setting [7]) was 99% (active) and 16% (inactive); in assay [1] (setting [8]), 17% (inactive) and 93% (active); in assay [1] (at 50.0 µM) it was 89.1% (active) and 64% (inactive); in assay [2] (setting [7]), 99% (active) and -14% (inactive); in assay [2] (setting [8]), 14% (inactive) and 95% (active); in assay [2] (at 50.0 µM) it was 91.5% (active) and 68.8% (inactive). For the same compound, the growth inhibition in assay [3] (setting [7]) was 97% (active) and -5% (inactive); in assay [3] (setting [8]) it was 19% (inactive) and 95% (active); in assay [3] (at 50.0 µM), 91% (active) and 80.3% (active); in assay [4] (setting [7]) it was 98% (active) and 20% (inactive); in assay [4] (setting [8]), 16% (inactive) and 93% (active); in assay [4] (at 50.0 µM), 88.8% (active) and 77.7% (active). Moreover, the growth inhibition in assay [5] (setting [7]) was 99% (active) and 11% (inactive); in assay [5] (setting [8]), 80% (active) and 93% (active); in assay [5] (at 50.0 µM) it was 89.6% (active) and 79.1% (active); in assay [6] (setting [7]), 99% (active) and -4% (inactive); in assay [6] (setting [8]), 21% (inactive) and 92% (active); in assay [6] (at 50.0 µM), 88.4% (active).
Regarding `CC1=C[n+]2cc(C)ccc2Sc2c1ccc1ccccc21`, the growth inhibition in assay [1] (setting [7]) was -2% (inactive); in assay [1] (setting [8]), 24% (inactive); in assay [1] (at 50.0 µM), 64.3% (inactive); in assay [2] (setting [7]), 11% (inactive); in assay [2] (setting [8]), 50% (inactive); in assay [2] (at 50.0 µM), 74.7% (active). Besides, the growth inhibition in assay [3] (setting [7]) was -20% (inactive); in assay [3] (setting [8]), 10% (inactive); in assay [3] (at 50.0 µM), 80.5% (active); in assay [4] (setting [7]) it was -2% (inactive); in assay [4] (setting [8]), 4% (inactive); in assay [4] (at 50.0 µM) it was 28.8% (inactive). In addition, the growth inhibition in assay [5] (setting [7]) was 0% (inactive); in assay [5] (setting [8]), 29% (inactive); in assay [5] (at 50.0 µM) it was 66.9% (inactive); in assay [6] (setting [7]) it was -1% (inactive); in assay [6] (setting [8]), 30% (inactive); in assay [6] (at 50.0 µM), 79.5% (active).
On to `CCCCCCCCCCCC[As](=O)(O)O`, for which the growth inhibition in assay [1] (setting [7]) was 0% (inactive); in assay [1] (setting [8]) it was 31% (inactive); in assay [1] (at 50.0 µM) it was 99.4% (active); in assay [2] (setting [7]), -1% (inactive); in assay [2] (setting [8]) it was 26% (inactive); in assay [2] (at 50.0 µM), 99.3% (active). Also, the growth inhibition in assay [3] (setting [7]) was 7% (inactive); in assay [3] (setting [8]) it was 48% (inactive); in assay [3] (at 50.0 µM) it was 98.2% (active); in assay [4] (setting [7]) it was -3% (inactive); in assay [4] (setting [8]) it was 46% (inactive); in assay [4] (at 50.0 µM), 98.5% (active). The growth inhibition in assay [5] (setting [7]) was 3% (inactive); in assay [5] (setting [8]) it was 53% (inactive); in assay [5] (at 50.0 µM), 99.2% (active); in assay [6] (setting [7]), 6% (inactive); in assay [6] (setting [8]), 51% (inactive); in assay [6] (at 50.0 µM), 98.9% (active).
Take `Cc1ccc(C(=O)OC(C(=O)O)C(OC(=O)c2ccc(C)cc2)C(=O)O)cc1` (configuration not stated) (tested in a mixture with another compound): the growth inhibition in assay [1] (setting [7]) was 15% (inactive); in assay [1] (setting [8]), 79% (active); in assay [1] (at 50.0 µM), 6.35% (inactive) and 92.2% (active); in assay [2] (setting [7]) it was -7% (inactive); in assay [2] (setting [8]), 61% (inactive); in assay [2] (at 50.0 µM), 9% (inactive) and 93.7% (active). In addition, the growth inhibition in assay [3] (setting [7]) is 28% (inactive); in assay [3] (setting [8]), 70% (active); in assay [3] (at 50.0 µM) it was 21.2% (inactive) and 93.8% (active); in assay [4] (setting [7]), 34% (inactive); in assay [4] (setting [8]), 77% (active); in assay [4] (at 50.0 µM), -1.75% (inactive) and 91.3% (active). Also, the growth inhibition in assay [5] (setting [7]) was -10% (inactive); in assay [5] (setting [8]), 88% (active); in assay [5] (at 50.0 µM), 23.3% (inactive) and 93% (active); in assay [6] (setting [7]), 19% (inactive); in assay [6] (setting [8]), 86% (active); in assay [6] (at 50.0 µM), 12.3% (inactive) and 92.5% (active).
